SMILES strings stand for the structures. Compounds without any hit were thinned out: in the full panel of roughly 83,000, 20% have a hit.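 Single-dose data. Exposure time 48 hours. Values below 10 considered active.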 Values without a mark were called inactive. Activity calls are given as the source filed them.

For 12 compounds, growth results are on record in PubChem BioAssay (NCI).

Test systems include RPMI-8226 leukemia; OVCAR-8 ovarian; OVCAR-5 ovarian; OVCAR-4 ovarian; SK-OV-3 ovarian; IGROV1 ovarian; OVCAR-3 ovarian; HS 578T breast; NCI/ADR-RES ovarian; T-47D breast.
Holding throughout (experiment): NCI-60 one-dose screen, 48 h (100 = growth as untreated, 0 = no growth, -100 = all killed)
Common to all, as to conditions: 10 µM unless noted

For the compound `COc1ccc(-n2cc(COc3ccc4c5ccnc(C)c5n(CC(C)C)c4c3)nn2)cc1`, the growth with RPMI-8226 leukemia is 27.5%; in the assay on OVCAR-8 ovarian it was 37.6%; in the assay with OVCAR-5 ovarian, 91.3%; in the assay with OVCAR-4 ovarian, 65.9%; with SK-OV-3 ovarian, 56.7%; with IGROV1 ovarian it was 79%. Further, the growth in the assay on OVCAR-3 ovarian was 66.2%; in the assay on HS 578T breast, 49.7%; in the assay on NCI/ADR-RES ovarian, 53.9%; with T-47D breast, 39.2%.

In the case of `COc1ccc(-c2nnc(N3CCN(C(=O)CN4CCN(c5ccc(OC)cc5)CC4)CC3)nc2-c2ccc(OC)cc2)cc1`, the growth was -59.8% (active) with RPMI-8226 leukemia; -54.9% (active) in the assay with OVCAR-8 ovarian; 111% in the assay with OVCAR-5 ovarian; -48.3% (active) in the assay on OVCAR-4 ovarian; 101% in the assay with SK-OV-3 ovarian; -60.8% (active) in the assay on IGROV1 ovarian. The growth with OVCAR-3 ovarian is -96.1% (active); in the assay with HS 578T breast it was 21%; with NCI/ADR-RES ovarian, -40.6% (active); with T-47D breast, -64.5% (active).

As to `CCOc1ccccc1C(=O)/C=C/c1cc2ccccc2[nH]c1=O`, the growth is -12.1% (active) with RPMI-8226 leukemia; 7.43% (active) in the assay on OVCAR-8 ovarian; 5.93% (active) in the assay with OVCAR-5 ovarian; 32.3% with OVCAR-4 ovarian; 18.8% in the assay with SK-OV-3 ovarian; 1.32% (active) in the assay on IGROV1 ovarian. The growth in the assay with OVCAR-3 ovarian was -30.7% (active); with HS 578T breast it was 60.1%; in the assay on NCI/ADR-RES ovarian, -4.24% (active); in the assay on T-47D breast, 4.65% (active).

On to `COc1ccc(Sc2[nH]c(C(C)=O)c3ccccc23)cc1`, for which the growth in the assay on RPMI-8226 leukemia is 41.4%; with OVCAR-8 ovarian, 88%; in the assay on OVCAR-5 ovarian, 94.1%; with OVCAR-4 ovarian, 71.2%; with SK-OV-3 ovarian, 19%; in the assay with IGROV1 ovarian it was 83.6%. The growth in the assay with OVCAR-3 ovarian is 68.3%; in the assay on HS 578T breast, 83.9%; in the assay with NCI/ADR-RES ovarian, 40.8%; in the assay with T-47D breast, 56.5%.

Consider `O=C1CCC23OC(c4ccccc4N12)C(O)C(O)C3O` (stereo not given), for which the growth is 103% with RPMI-8226 leukemia; 99.3% with OVCAR-8 ovarian; 110% with OVCAR-5 ovarian; 105% in the assay with OVCAR-4 ovarian; 117% in the assay with SK-OV-3 ovarian; 98.2% in the assay with IGROV1 ovarian. The growth in the assay on OVCAR-3 ovarian was 96.3%; with HS 578T breast, 105%; in the assay with NCI/ADR-RES ovarian, 101%; in the assay with T-47D breast, 110%.

As for `COc1ccc(C(=S)c2cc(OC)c(OC)c(OC)c2)cc1OC(=O)CCl`, the growth in the assay with RPMI-8226 leukemia is 26.9%; in the assay on OVCAR-8 ovarian, 14.4%; with OVCAR-5 ovarian, 66.9%; with OVCAR-4 ovarian it was 52.9%; in the assay on SK-OV-3 ovarian, 25.3%; with IGROV1 ovarian, 24.4%. Moreover, the growth was 8.17% (active) with OVCAR-3 ovarian, 37.8% in the assay with HS 578T breast, 7.4% (active) in the assay with NCI/ADR-RES ovarian and 62.6% with T-47D breast.

For the compound `O=S(=O)(Nc1nccs1)c1ccc(Nc2nc(-c3ccncc3)cs2)cc1`, the growth with RPMI-8226 leukemia is 99.3%; in the assay with OVCAR-8 ovarian it was 121%; in the assay on OVCAR-5 ovarian, 117%; in the assay on OVCAR-4 ovarian, 115%; in the assay on SK-OV-3 ovarian, 108%; in the assay on IGROV1 ovarian, 84.1%. Further, the growth was 118% in the assay with OVCAR-3 ovarian, 96.8% in the assay with HS 578T breast, 122% with NCI/ADR-RES ovarian and 105% in the assay on T-47D breast.

Turning to `Cc1ccc(C(=O)/C(=C/c2ccc([N+](=O)[O-])cc2)S(=O)Cc2ccccc2)cc1` (stereo not given), the growth was -13% (active) in the assay on RPMI-8226 leukemia; 18.5% in the assay with OVCAR-8 ovarian; 39.5% in the assay on OVCAR-5 ovarian; 35% in the assay on OVCAR-4 ovarian; 80.2% in the assay on SK-OV-3 ovarian; -7.98% (active) in the assay on IGROV1 ovarian. Further, the growth in the assay with OVCAR-3 ovarian is 0.0452% (active); with HS 578T breast, -2.56% (active); in the assay on NCI/ADR-RES ovarian, 14.3%; with T-47D breast, -38.3% (active).

On to `COc1cc(NC(=O)Nc2cnc(Nc3ccc(N4CCOCC4)cc3)nc2Oc2ccc(F)cc2)cc(OC)c1`, for which the growth with RPMI-8226 leukemia was 81.3%; with OVCAR-8 ovarian, 73.4%; in the assay on OVCAR-5 ovarian, 113%; in the assay with OVCAR-4 ovarian, 60%; in the assay on SK-OV-3 ovarian, 102%; in the assay on IGROV1 ovarian, 94.2%. Further, the growth in the assay with OVCAR-3 ovarian is 97.8%; in the assay on HS 578T breast, 85.7%; in the assay with NCI/ADR-RES ovarian, 95.4%; in the assay on T-47D breast it was 53.5%.

With `O=C(/C(=C\c1c(-c2ccccc2)[nH]c2ccccc12)S(=O)(=O)c1ccccc1)c1ccccc1`, the growth in the assay on RPMI-8226 leukemia was -34.2% (active); in the assay with OVCAR-8 ovarian, 66.2%; in the assay on OVCAR-5 ovarian, 83.1%; in the assay with OVCAR-4 ovarian, 42.8%; in the assay with SK-OV-3 ovarian, 23.1%; in the assay with IGROV1 ovarian it was 78.7%. In addition, the growth in the assay with OVCAR-3 ovarian is 56.3%; in the assay with HS 578T breast, 72.1%; in the assay with NCI/ADR-RES ovarian, 43.4%; with T-47D breast, 22.2%.

For `COc1ccc2nc(-c3ccc(Cl)cc3)cc(C(=O)N3N=C(c4ccc(N)cc4)CC3c3ccccc3)c2c1` (stereo not given), the growth in the assay on RPMI-8226 leukemia is 29%; in the assay with OVCAR-8 ovarian it was 54%; in the assay on OVCAR-5 ovarian it was 80.9%; in the assay on OVCAR-4 ovarian it was 65.8%; with SK-OV-3 ovarian it was 46.1%; in the assay on IGROV1 ovarian, 53.9%. Moreover, the growth in the assay with OVCAR-3 ovarian is 9.64% (active); with HS 578T breast, 48.4%; with NCI/ADR-RES ovarian, 15.2%; in the assay with T-47D breast, 38.8%.

Regarding `C=C(C)[C@@H]1CC[C@]2(C(=O)OCCOCCOCC[P+](c3ccccc3)(c3ccccc3)c3ccccc3)CC[C@]3(C)[C@H](CC[C@@H]4[C@@]5(C)CC[C@H](OC(=O)C(Cl)Cl)C(C)(C)[C@@H]5CC[C@]43C)[C@@H]12`, the growth in the assay on RPMI-8226 leukemia was -39.3% (active); in the assay with OVCAR-8 ovarian, 5.47% (active); in the assay with OVCAR-5 ovarian, 39.3%; with OVCAR-4 ovarian it was -0.899% (active); in the assay on SK-OV-3 ovarian, -8.97% (active); in the assay on IGROV1 ovarian it was 6.43% (active). The growth in the assay with OVCAR-3 ovarian is -43.9% (active); with HS 578T breast, 21.3%; in the assay with NCI/ADR-RES ovarian, 50.2%; in the assay with T-47D breast it was -21.2% (active).
